26 compounds from PubChem BioAssay AID1080 (Emory University Molecular Libraries Screening Center, 2008) can be followed below.

Screen size: about 1,300 compounds; about 640 (49%) were called active.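 The calls were made as follows: active = cAMP induction above 50% in the main assay while under 30% in all four parallel counter assays; inactive = the rest.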 So high a share suggests a set chosen from earlier hits. These entries were drawn from the full list.

The nature of test [1]: cAMP induction in EP2, EP4, beta2-AR and parental cells, confirmation, counter-screen for EP2 modulator project, cell-based, five parallel assays, C6 glioma, HEK293 (AID 1080). Particulars: cAMP HTRF induction. A general note: A counterscreen serves to expose hits that act by an unwanted route or on another target.
Test [2] addresses Prostaglandin E2 receptor EP2 subtype (Homo sapiens) (UniProt P43116). The test is described as above. The note with it: cAMP HTRF induction, stronger effect = higher value, screened at 20 µM (by protocol), percent of 1 uM PGE2 response, plus low (about EC15) PGE2 agonist.
Where [3] appears, read: measured here: EP4 receptor counter-screen, percent of 1 uM PGE2 response, plus low (about EC15) PGE2 agonist.
Where [4] appears, read: measured here: beta2 adrenergic HEK293 counter-screen.
The mark [5] stands for this setting: measured here: cAMP conditions counter-screen.
The mark [6] stands for this setting: measured here: parent C6 cells counter-screen.

With `O=c1cc(N2CCCCC2)c(-c2ccccc2)nn1Cc1cccc(F)c1`, the cAMP induction in test [1] (setting [3]) is -7.11%; in test [1] (setting [4]), -13%; in test [1] (setting [5]), 3.15%; in test [1] (setting [6]) it was 3.46%; in test [2] it was 79.6% (active).
The matching figures for `Cc1ccc(Nc2cc(C)nc3c(C)ccc([N+](=O)[O-])c23)cc1`: -1.3%, 15.4%, 0.53%, -0.713% and 57.4% (active).
Regarding `CCC(C)(C)c1ccc(OCC(=O)N(C)C)c(C(C)(C)CC)c1`, the cAMP induction in test [1] (setting [3]) was -18%; in test [1] (setting [4]) it was -18.7%; in test [1] (setting [5]), -1.65%; in test [1] (setting [6]), -11.3%; in test [2] it was 18.5% (inactive).
With `CCCc1cc(-c2n[nH]c(=S)n2Cc2ccccc2)cs1`, the cAMP induction is 1.9% in test [1] (setting [3]); -7.59% in test [1] (setting [4]); -4.47% in test [1] (setting [5]); 1.74% in test [1] (setting [6]); 37.8% (inactive) in test [2].
In the same order, the values of `Cc1cc(NC(=O)CN2CCCC(C)C2)n(-c2nc3ccccc3s2)n1` (stereo not given) are 16.2%, 6.5%, -2.07%, -6.69% and 50.7% (active).
Take `COc1ccc(C)c(Cn2c(-c3nonc3N)nc3ccccc32)c1`: the cAMP induction in test [1] (setting [3]) was 4.7%; in test [1] (setting [4]) it was -6.52%; in test [1] (setting [5]), 1.9%; in test [1] (setting [6]), 1.52%; in test [2], 69.6% (active).
`CC1CCN(c2nc3c(c(=O)[nH]c(=O)n3C)n2CCCc2ccccc2)CC1`: the cAMP induction was 4.8% in test [1] (setting [3]); -2.72% in test [1] (setting [4]); -1.35% in test [1] (setting [5]); -0.403% in test [1] (setting [6]); 42.2% (inactive) in test [2].
In the same order, the values of `CC1(C)CC2CC(C)(CN2c2ncnc3ccc(Br)cc23)C1` (stereo not given) are -0.537%, -0.287%, 6.56%, 5.43% and 25.7% (inactive).
In the same order, the values of `CC(=O)c1ccc2c(c1)c1ccccc1n2CC(C)C` are 8.49%, 0.833%, 9.82%, 9.42% and 58.9% (active).
The matching figures for `Cc1ccccc1C(=O)Nc1ccccc1Sc1ccccc1`: -6.34%, -0.06%, -1.62%, -1.24% and 73.7% (active).
For `CC(C)Oc1ccc(Cc2n[nH]c(=S)n2Cc2ccccc2)cc1Cl`, the cAMP induction in test [1] (setting [3]) was -4.47%; in test [1] (setting [4]) it was -10.4%; in test [1] (setting [5]), 0.63%; in test [1] (setting [6]) it was 2.28%; in test [2] it was 40% (inactive).
The matching figures for `CCOc1ccc(NC(=O)CSc2ncnc3c2sc2ccccc23)cc1`: 80.8%, 81.1%, 79.9%, 80.1% and 77.7% (inactive).
The matching figures for `Cc1ccc(-n2c(SCC(=O)Nc3ccc4c(c3)OCO4)nnc2-c2ccoc2C)cc1`: 7.89%, -0.777%, -1.2%, -1.05% and 40.3% (inactive).
In the same order, the values of `O=c1c2ccccc2c(-c2ccc(Br)cc2)nn1Cc1ccccc1` are 4.3%, 8.28%, -3.64%, 0.753% and 72.8% (active).
For `O=C(Nc1ccccc1N1CCCCC1)c1cccc(F)c1`, the cAMP induction is 20.9% in test [1] (setting [3]); -8.46% in test [1] (setting [4]); -6.32% in test [1] (setting [5]); -1.46% in test [1] (setting [6]); 54.4% (active) in test [2].
In the case of `Cc1ccccc1-c1n[nH]c(=S)n1/N=C/c1ccc(-c2ccccc2Br)o1`, the cAMP induction is 18.4% in test [1] (setting [3]); 14.3% in test [1] (setting [4]); 22.4% in test [1] (setting [5]); 19.4% in test [1] (setting [6]); 57.9% (active) in test [2].
In the same order, the values of `O=c1[nH]c(CSc2ncc(-c3ccc(F)cc3)n2Cc2ccco2)nc2ccccc12` are -12.9%, -5.45%, -6.27%, -5.69% and 39.9% (inactive).
In the same order, the values of `CCCCCn1c(SCCC(C)C)nc2c1c(=O)[nH]c(=O)n2C` are -16.3%, -18.1%, 1.4%, -0.767% and 59.3% (active).
Consider `O=C(CN1CCCCC1)N1c2ccccc2Sc2ccc(C(F)(F)F)cc21`, for which the cAMP induction in test [1] (setting [3]) is -11.3%; in test [1] (setting [4]), -1.41%; in test [1] (setting [5]), -5.21%; in test [1] (setting [6]) it was -5.14%; in test [2] it was 47.3% (inactive).
The matching figures for `NC(=O)COc1ccc(C23CC4CC(CC(C4)C2)C3)cc1`: -2.42%, -18.4%, 7.34%, -0.99% and 64.6% (active).
The matching figures for `COc1ccccc1NC(=O)CSc1nnc(Cn2nnc(-c3ccccc3)n2)n1-c1ccccc1`: -5.84%, -2.51%, 2.46%, 3.99% and 61.9% (active).
The matching figures for `CSc1nc2ccccc2c(=O)n1Cc1ccc(F)cc1`: 1.87%, 10%, -3.28%, 0.81% and 44.6% (inactive).
`CCOC(=O)C(CC)Sc1ncnc2c1nnn2-c1ccc(F)cc1` (stereo not given): the cAMP induction in test [1] (setting [3]) was -7.74%; in test [1] (setting [4]), 17%; in test [1] (setting [5]) it was 0.993%; in test [1] (setting [6]), 2.03%; in test [2], 50.7% (active).
In the same order, the values of `CCc1ccccc1NC(=O)/C(=C/c1ccccc1)c1ccccc1` are -11.7%, 34%, -0.563%, -0.623% and 53.6% (inactive).
`CCCCOc1ccc(-c2nnc(-c3ccco3)o2)cc1`: the cAMP induction in test [1] (setting [3]) was -1.8%; in test [1] (setting [4]), -7.34%; in test [1] (setting [5]), 3.34%; in test [1] (setting [6]), 3.09%; in test [2] it was 50.4% (active).
The matching figures for `CC[C@@H]1Cc2cc(O)ccc2C2=C1c1ccc(O)cc1C[C@H]2CC`: -0.0767%, -11.7%, 6.45%, 2.02% and 34.5% (inactive).
